Source: PubChem
Pf apPOL inh = Pf-apPOL inhibitors, biochemical, fluorescence | Plasmodium falciparum apicoplast DNA polymerase (apPOL) | inhibition, % at 10 µM | Recombinant Pf-apPOL, molecular beacon fluorescence, 1.5 h | 210,000 tested, 0.25% active
mHTT CaM bind = mutant huntingtin-calmodulin interaction inhibitors – biochemical, AlphaScreen, primary screen | inhibition, % at 15 µM | AlphaScreen His-mHTT/GST-CaM binding, luminescence | 190,000 tested, 3.6% active | P42858 | AID 1671202, 2021;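 further: 0% = both proteins with DMSO and 100% = one protein alone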
* = called active by the depositor; nt = no result shown. Only some compounds are listed: those with a hit (about 3.6% of all), similar ones and a draw of the others. No stated cut-off is given here; in the data, active means inhibition above about 50%; inactive means the rest.

SMILES	Pf apPOL inh	mHTT CaM bind
COC(=O)c1ccc(C(=O)N(CCn2cccn2)c2nc3c(C)cc(C)cc3s2)cc1	-4	100*
O=C(Nc1ccccc1C(=O)Nc1ccccc1C(=O)O)c1ccccc1	-21	80*
N#CC1=C(N)Oc2cc(O)ccc2C1c1ccccc1Br (stereo not given)	-10	11
COc1cc(NC(=O)COc2ccc(Br)cc2Cl)c(OC)cc1Cl	-3	-1
COc1ccc(CNC(=O)CC2CCN(C(=O)c3[nH]c(C)cc3C)CC2)cc1	-2	14
CC(C)N1C(=O)C(C)(C(=O)NCc2ccc(Br)cc2)Oc2cccnc21 (stereo not given)	-7	95*
CN1CC=C2C(C#N)=C(N)C(C#N)(C#N)C(c3cccc(Cl)c3)C2C1 (stereo not given)	-3	9
O=C(Nc1cc(Cl)cc(Cl)c1)c1cc(S(=O)(=O)NCc2ccco2)ccc1F	-6	11
O=C1N=C(N2CCOCC2)S/C1=C\c1cccs1	6	-5
COc1ccc(C(=O)Nc2c3c(nn2C(C)(C)C)CSC3)cc1	-2	23
O=C(c1ccc(F)cc1)N1CCCC(c2ccnc(-c3ccccc3)n2)C1 (stereo not given)	-2	18
CCOC(=O)NC(NCc1cccnc1)(C(F)(F)F)C(F)(F)F	-7	nt
Nc1sc(SCC(=O)Nc2ccc3c(c2)OCO3)nc1-c1ccccc1	1	78*
CN1CCN(CC(=O)Nc2ccc([N+](=O)[O-])cc2Cl)CC1	-7	0
O=C(Cn1cnc2ccccc2c1=O)NCCOc1ccc(-c2ccccn2)nn1	-6	100*
COc1ccccc1CNC(=O)c1cnn2c(C)c(Cc3cccc(Br)c3)c(C)nc12	-11	6
Oc1ccccc1C1OC2CCCCC2C2=CCCCC21 (stereo not given)	-7	-8
COc1ccc(C(CCN2CCCCC2)c2c(OC)cc(OC)c3c(-c4ccccc4)cc(=O)oc23)cc1 (stereo not given)	-8	99*
Cc1ccc(C(=O)N2CCc3c(c(-c4nc(-c5ccccc5)no4)nn3C)C2)cc1	-4	4
COc1ccc(N2CCC(C(=O)N3CCCC3)C2=O)cc1 (stereo not given)	-6	-4
CCOc1cc(C(Nc2ccccn2)c2ccc3cccnc3c2O)ccc1OC (stereo not given)	-6	100*
COCCCNC(=O)N1CCC2(CC1)Nc1cc(F)ccc1-n1cccc12	6	62*
N=C1S/C(=C\c2ccc(-c3ccc(F)cc3F)o2)C(=O)N1c1nccs1	0	5
O=C(NC1CCN(c2nnc3ccc(Cl)cn23)CC1)c1ccc(C(F)(F)F)cc1	-2	5
COc1ccc(N=Cc2cc([N+](=O)[O-])ccc2O)cc1	-3	11
SMILES	Pf apPOL inh	mHTT CaM bind
Cc1ccc2nc3c(N)c(Cl)cc4c3c(c2c1)-c1ccccc1C4=O	-3	61*
O=C(NCCn1nc(-c2cccs2)ccc1=O)C1c2ccccc2Oc2ccccc21	-7	-15
CC(=O)OC1=CCC2C3CCC4(C)CC(OC(C)=O)CCC4(C)C3C(OC(C)=O)CC12C (stereo not given)	-2	nt
CCCC(=O)N1CCc2c(c(C(=O)NCc3ccccc3)nn2C)C1	-9	0
Cc1nc(-c2cccnc2)nc2c1CCC(=O)N2CCC1=CCCCC1	5	57*
Cc1cc(OCC(O)CNC(C)c2ccccc2)ccc1Cl (stereo not given)	-4	100*
COc1ccccc1N1CCN(CC(O)COc2cccc3ccccc23)CC1 (stereo not given)	-7	23
CCOc1ccccc1NC(=O)c1c(NCc2cc(OC)ccc2OC)sc2c1CCC2	-19	16
O=C(NCc1ccco1)C1CCCN(c2nnc3ccccn23)C1 (stereo not given)	-1	6
COc1c(O)ccc(C2Oc3ccccc3C3CC(c4cccs4)=NN32)c1[N+](=O)[O-] (stereo not given)	0	55*
COc1ccc(C2=NN(C(=O)CN3CCCCC3)C(c3ccc(C)cc3C)C2)cc1 (stereo not given)	-7	100*
COc1cccc(C(=O)Nc2cccc(-c3nc4ccccc4s3)c2)c1	0	-6
Cc1ccccc1-n1nc2c(c1NC(=O)Cc1ccccc1)CS(=O)(=O)C2	-7	5
CCN1C(=O)C2(SCCN2C(=O)c2cccc(OC)c2)c2cc(F)ccc21 (stereo not given)	-1	43
Cc1c(NC(=O)c2ncn[nH]2)cccc1-c1nc2ccccc2s1	-8	51*
CC(=O)NS(=O)(=O)c1ccc(NC(=O)c2cc(-c3ccccc3C)nc3ccccc23)cc1	6	1
COc1ccccc1-c1nc(C2CCN(C(=O)Cc3c[nH]c4ccccc34)CC2)no1	-6	76*
Cc1cccc(C)c1NC(=O)CN(C)S(=O)(=O)c1ccc2[nH]c3c(c2c1)CCCC3	-3	26
O=C(NC1CC2CC1CN2C(=O)c1ccc(Cl)s1)c1cccnc1 (stereo not given)	-8	4
O=c1c2ccccc2c(-c2ccc(F)cc2)nn1-c1cc(N2CCOCC2)ccc1[N+](=O)[O-]	0	35
O=C(NC1CCCC1)C1CC(=O)N(c2ccc3c(c2)CCN3C(=O)C2CCC2)C1 (stereo not given)	0	0
CCCn1c(=O)c(N2CCN(C(=O)c3cccc(Cl)c3)CC2)nc2ccccc21	-5	-21
COc1cccc(NC2=C(N(C)C)C(=O)c3ccccc3C2=O)c1	1	58*
CCOc1ccc(/C=C2\Sc3ccccc3C2=O)cc1	2	1
Cc1csc(NC(=O)CCC(=O)O)n1	1	-4
SMILES	Pf apPOL inh	mHTT CaM bind
CCc1ccc(C2C(C#N)=C(N)N(c3ccccc3)C3=C2C(=O)CC(C)(C)C3)s1 (stereo not given)	-8	50*
COc1ccc(CNc2ccc(C)c(C)c2)cc1Br	-2	81*
NNc1nc(Nc2ccccc2)nc(N2CCCC2)n1	-6	81*
CCN1CCN(C(=O)c2cnn3c(-c4ccccc4Cl)ccnc23)CC1	1	-2
O=C(Nc1cccn2c(C3CCC3)nnc12)C1CCCO1 (stereo not given)	-2	-1
O=C(Nc1ccccc1Cl)c1ccc2nc(N3C(=O)CCC3=O)sc2c1	-4	2
CCN1CCN(CCNC(=O)c2cc3n(n2)CCCN(Cc2cccc(C)c2)C3=O)CC1	1	4
Cn1ccnc1SCC(=O)N1c2ccccc2Sc2ccc(C(F)(F)F)cc21	-1	53*
Cc1oc2ccn(Cc3cccc(F)c3)c(=O)c2c1C(=O)N1CCCCC1	-1	1
Cc1nc(C2CCCN(Cc3ccc(Br)o3)C2)n[nH]1 (stereo not given)	-10	50*
Nc1cccc[n+]1Cc1ccccn1	nt	-6
O=C1Nc2ccccc2C1=Cc1cccc2ccccc12	2	nt
c1ccc2c(N3CCCCCC3)nnc(-c3nc(C4CC4)no3)c2c1	-8	15
COc1ccc([C@@H]2C[C@@H](c3ccccc3)Oc3cc(C)cc(C)c32)cc1	-6	-8
CC1(C)OC(=O)C(=Cc2ccc(-c3ccc([N+](=O)[O-])cc3)o2)C(=O)O1	-4	2
COc1ccc(CNc2ccc3c(c2)CCC3)cc1Br	4	77*
COC(=O)c1cccc(NC(=O)CN2CCc3ccccc3C2C(=O)N2CCC(C)CC2)c1 (stereo not given)	-5	12
